Reference: PubChem BioAssay (Tox21)
Results filed as inconclusive are left out. Active and inactive are the calls of the source. Unless noted, calls follow the shape of the dose curve; as a rule, active = well fitted curve in the direction sought with a large enough effect in the repeat runs; inconclusive = weak or mixed curves; inactive = no such curve, though single readings can be large; an effect the other way counts as inactive or inconclusive.

Key:
[1] = qHTS RealTime-Glo MT Cell Viability Assay in HepG2 cells - 32 hour (AID 1224877); also: nearly all actives have a fitted effect of over 55% in size
How it was run: (§1)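 HepG2 cells were seeded at 600 cells/well together with NanoLuc luciferase and a cell-permeant prosubstrate, preincubated 5 h at 37 C/5% CO2, then pin-dosed with compounds in DMSO. Nonlytic luminescence from viable cells was read at each time point.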

[2] = A CellTox Green Cytotoxicity Assay to monitor cytotoxicity in HepG2 cells - 24 hour (AID 1224878); also: nearly all actives have a fitted effect of over 45% in size
How it was run: (§2)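 HepG2, 600 cells/well premixed w/ CellTox Green; 5 h settle, 37 C/5% CO2; pintool cpd add (DMSO); 37 C, 40 h; fluorescence read at 0, 8, 16, 24, 32, 40 h.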

[3] = A CellTox Green Cytotoxicity Assay to monitor cytotoxicity in HepG2 cells - 40 hour (AID 1224879); also: nearly all actives have a fitted effect of over 40% in size
How it was run: as §2

[4] = qHTS RealTime-Glo MT Cell Viability Assay in HEK293 cells - 0 hour (AID 1224880); also: top concentration of the series differs between compounds; nearly all actives have a fitted effect of over 45% in size
How it was run: (§3)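 Luminescence readout at each listed time point; HEK293, 600 cells/well, RealTime-Glo MT reagent added with cells; compounds pinned (23 nL in DMSO) after 5 h at 37 C; continuous culture at 37 C.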

[5] = A CellTox Green Cytotoxicity Assay to monitor cytotoxicity in HEK293 cells - 32 hour (AID 1224881); also: nearly all actives have a fitted effect of over 40% in size
How it was run: (§4)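 Read-out: fluorescence of a cell-impermeant cyanine dye staining DNA of dead cells, proportional to cytotoxicity. HEK293, 600 cells/well with reagent, compound (23 nL DMSO) added after 5 h; reads at 0, 8, 16, 24, 32, 40 h.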

[6] = A CellTox Green Cytotoxicity Assay to monitor cytotoxicity in HepG2 cells - 0 hour (AID 1224882); also: nearly all actives have a fitted effect of over 35% in size
How it was run: as §2

[7] = A CellTox Green Cytotoxicity Assay to monitor cytotoxicity in HepG2 cells - 32 hour (AID 1224883); also: nearly all actives have a fitted effect of over 50% in size
How it was run: as §2

[8] = A CellTox Green Cytotoxicity Assay to monitor cytotoxicity in HEK293 cells - 8 hour (AID 1224884); also: nearly all actives have a fitted effect of over 35% in size
How it was run: as §4

[9] = qHTS RealTime-Glo MT Cell Viability Assay in HepG2 cells - 16 hour (AID 1224885); also: nearly all actives have a fitted effect of over 50% in size
How it was run: as §1

[10] = qHTS RealTime-Glo MT Cell Viability Assay in HEK293 cells - 24 hour (AID 1224886); also: top concentration of the series differs between compounds; nearly all actives have a fitted effect of over 50% in size
How it was run: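 HEK293 cells were seeded at 600 cells/well together with NanoLuc luciferase and cell-permeant prosubstrate, preincubated 5 h at 37 C/5% CO2, then given compound in DMSO by pintool. Luminescence from viable-cell prosubstrate reduction was read repeatedly over 40 h.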

[11] = qHTS RealTime-Glo MT Cell Viability Assay in HEK293 cells - 8 hour (AID 1224887); also: top concentration of the series differs between compounds; nearly all actives have a fitted effect of over 50% in size
How it was run: as §3

[12] = A CellTox Green Cytotoxicity Assay to monitor cytotoxicity in HEK293 cells - 16 hour (AID 1224888); also: nearly all actives have a fitted effect of over 35% in size
How it was run: as §4

[13] = qHTS RealTime-Glo MT Cell Viability Assay in HepG2 cells - 0 hour (AID 1224889); also: nearly all actives have a fitted effect of over 50% in size
How it was run: as §1

[14] = A CellTox Green Cytotoxicity Assay to monitor cytotoxicity in HepG2 cells - 8 hour (AID 1224890); also: nearly all actives have a fitted effect of over 45% in size
How it was run: as §2

[15] = qHTS assay to identify small molecule antagonists of the estrogen receptor alpha (ER-alpha) signaling pathway using the BG1 cell line in the presence of 0.1 nM 17-beta-estradiol - cell viability counter screen (AID 1259241); also: nearly all actives have a fitted effect of over 40% in size
How it was run: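 Cells were plated and left 24 hr, compounds in DMSO were pinned in, 17beta-estradiol was added to 0.1 nM final, and after 22 hr CellTiter-Fluor reagent was added for 30 min before fluorescence was read.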

[16] = qHTS assay to identify small molecule antagonists of the androgen receptor (AR) signaling pathway using the MDA cell line in the presence of 0.5 nM R1881 - cell viability counter screen (AID 1259242); also: nearly all actives have a fitted effect of over 45% in size
How it was run: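 Live-cell protease fluorescence, CellTiter-Fluor, 30 min at 37C. Cells: MDA-kb2, 3,000/well, preincubated 5 hr. Compounds plus 0.5 nM R1881 final, 16 hr, 37C, 0% CO2.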

[17] = biological target: Estrogen receptor (Homo sapiens) (UniProt P03372); experiment: qHTS assay to identify small molecule antagonists of the estrogen receptor alpha (ER-alpha) signaling pathway using the BG1 cell line in the presence of 0.1 nM 17-beta-estradiol (AID 1259244); also: nearly all actives have a fitted effect of over 50% in size
How it was run: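 Luminescence after ONE-Glo (30 min, room temperature) measured ERE-luciferase activity in VM7Luc4E2 cells treated 22 h with compound and 0.1 nM final 17beta-estradiol as stimulator.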

[18] = qHTS assay to identify small molecule phospholipidosis (PLD) inducers (AID 1259344; active = well fitted curve in the direction sought with a large enough effect; an effect the other way counts as inactive or inconclusive)
How it was run: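 Cells (HepG2, 900 per well) attach for 4 h, receive LipidTOX Red and compound together, incubate 24 h at 37 C, are fixed 30 min with paraformaldehyde/Hoechst, then imaged at one site per well.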

[19] = qHTS assay to identify small molecule HDAC inhibitors (AID 1259364)
How it was run: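 HCT-116 (wild type), 1,500 cells/well, overnight; compound 2 hr 37C 5% CO2; HDAC-Glo I/II reagent 30 min RT; luminescence readout.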

[20] = biological target: Androgen receptor (Homo sapiens) (UniProt P10275); experiment: qHTS assay to identify small molecule antagonists of the androgen receptor (AR) signaling pathway using the MDA cell line in the presence of 0.5 nM R1881 (AID 1259243); also: nearly all actives have a fitted effect of over 50% in size
How it was run: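 MDA-kb2, MMTV-luc (AR/GR elements); 3,000 cells/well; cpd + 0.5 nM R1881 final; 16 hr 37C, 0% CO2; ONE-Glo 30 min RT; luminescence.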
% is scaled to controls: 0 for no effect and ±100 for the full control effect.

Sequence of Estrogen receptor (Homo sapiens) (P03372 whole entry, looked up): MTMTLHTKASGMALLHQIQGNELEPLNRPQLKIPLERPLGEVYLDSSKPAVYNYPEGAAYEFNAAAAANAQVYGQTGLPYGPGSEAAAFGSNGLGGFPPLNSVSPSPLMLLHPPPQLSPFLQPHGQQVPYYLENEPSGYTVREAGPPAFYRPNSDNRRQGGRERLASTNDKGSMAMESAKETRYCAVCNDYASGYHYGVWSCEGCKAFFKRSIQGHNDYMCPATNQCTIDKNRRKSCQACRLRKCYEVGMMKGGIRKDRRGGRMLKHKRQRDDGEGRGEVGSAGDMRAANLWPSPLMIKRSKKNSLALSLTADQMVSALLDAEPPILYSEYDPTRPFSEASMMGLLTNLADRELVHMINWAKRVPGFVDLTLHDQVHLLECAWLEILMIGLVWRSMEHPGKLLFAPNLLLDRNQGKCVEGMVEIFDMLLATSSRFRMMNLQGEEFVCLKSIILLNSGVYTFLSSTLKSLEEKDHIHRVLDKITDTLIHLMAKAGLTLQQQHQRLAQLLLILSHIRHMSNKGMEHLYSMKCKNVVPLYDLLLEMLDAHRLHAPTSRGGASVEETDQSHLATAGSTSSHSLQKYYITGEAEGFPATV
Sequence of Androgen receptor (Homo sapiens) (P10275 whole entry, looked up): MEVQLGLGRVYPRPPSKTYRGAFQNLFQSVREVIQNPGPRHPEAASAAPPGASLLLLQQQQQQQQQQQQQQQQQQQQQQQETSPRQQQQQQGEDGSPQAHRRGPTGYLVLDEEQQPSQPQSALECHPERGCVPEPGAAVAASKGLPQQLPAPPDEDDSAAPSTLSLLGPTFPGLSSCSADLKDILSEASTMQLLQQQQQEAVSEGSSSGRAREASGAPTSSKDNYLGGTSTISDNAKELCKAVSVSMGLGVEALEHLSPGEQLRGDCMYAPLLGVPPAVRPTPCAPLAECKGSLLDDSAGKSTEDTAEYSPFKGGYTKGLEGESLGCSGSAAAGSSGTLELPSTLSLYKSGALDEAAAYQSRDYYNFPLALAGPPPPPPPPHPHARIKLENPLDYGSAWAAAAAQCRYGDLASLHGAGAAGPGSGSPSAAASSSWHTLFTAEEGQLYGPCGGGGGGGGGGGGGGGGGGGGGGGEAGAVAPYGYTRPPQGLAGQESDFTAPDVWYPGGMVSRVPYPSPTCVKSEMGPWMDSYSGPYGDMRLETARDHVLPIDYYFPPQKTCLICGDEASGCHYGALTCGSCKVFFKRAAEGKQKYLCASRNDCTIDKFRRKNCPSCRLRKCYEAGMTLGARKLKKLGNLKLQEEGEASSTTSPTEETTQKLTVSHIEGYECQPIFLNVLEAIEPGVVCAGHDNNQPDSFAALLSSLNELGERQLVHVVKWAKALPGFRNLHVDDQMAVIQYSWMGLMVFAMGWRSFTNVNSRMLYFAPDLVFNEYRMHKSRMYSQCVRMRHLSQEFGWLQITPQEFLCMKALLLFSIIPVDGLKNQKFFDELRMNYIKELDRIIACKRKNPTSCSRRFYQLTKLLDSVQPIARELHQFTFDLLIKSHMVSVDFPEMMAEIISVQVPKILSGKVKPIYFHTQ

CC1(C)O[C@H]2CC(=O)OC[C@]23[C@H]2CC[C@@]4(C)[C@H](c5ccoc5)OC(=O)[C@H]5O[C@]54[C@]2(C)C(=O)C[C@@H]13
inactive: outcome [1] | Potency [2] | Potency [3] | Potency [4] | Potency [5] | Potency [6] | Potency [7] | Potency [8] | outcome [9] | Potency [10] | Potency [11] | Potency [12] | Potency [13] | Potency [14] | outcome [15] | outcome [16] | outcome [17] | outcome [18] | Potency [19]

O=C(Cl)c1ccccc1[N+](=O)[O-]
inactive: outcome [1] | Potency [2] | Potency [3] | Potency [4] | Potency [5] | Potency [6] | Potency [7] | Potency [8] | outcome [9] | Potency [10] | Potency [11] | Potency [12] | Potency [13] | Potency [14] | outcome [15] | outcome [16] | Potency [20] | Potency [19]

CN(C)CCOC(=O)C(c1ccccc1)C1(O)CCCC1 (stereo unspecified)
inactive: outcome [1] | Potency [2] | Potency [3] | Potency [4] | Potency [5] | Potency [6] | Potency [7] | Potency [8] | outcome [9] | Potency [10] | Potency [11] | Potency [12] | Potency [13] | Potency [14] | outcome [15] | outcome [16] | outcome [17] | outcome [18] | Potency [19]

O=C(O)CSCC(=O)NC1CCSC1=O (stereo unspecified)
inactive: outcome [1] | Potency [2] | Potency [3] | Potency [4] | Potency [5] | Potency [6] | Potency [7] | Potency [8] | outcome [9] | Potency [10] | Potency [11] | Potency [12] | Potency [13] | Potency [14] | outcome [15] | outcome [16] | Potency [20] | PLD induction [18] 5.58% [at 7.66 µM] | Potency [19]

Cc1ncc([N+](=O)[O-])n1CC(C)O (stereo unspecified)
inactive: outcome [1] | Potency [2] | Potency [3] | Potency [4] | Potency [5] | Potency [6] | Potency [7] | Potency [8] | outcome [9] | Potency [10] | Potency [11] | Potency [12] | Potency [13] | Potency [14] | outcome [15] | outcome [16] | outcome [17] | outcome [18]

O=C(O)c1cc2ccccc2nc1C(=O)O
inactive: outcome [1] | Potency [2] | Potency [3] | Potency [4] | Potency [5] | Potency [6] | Potency [7] | Potency [8] | outcome [9] | Potency [10] | Potency [11] | Potency [12] | Potency [13] | Potency [14] | outcome [15] | outcome [16] | outcome [17] | Potency [19]

NCC1(Cc2noc(=O)[nH]2)CCCCC1
inactive: outcome [1] | Potency [2] | Potency [3] | Potency [4] | Potency [5] | Potency [6] | Potency [7] | Potency [8] | outcome [9] | Potency [10] | Potency [11] | Potency [12] | Potency [13] | Potency [14] | outcome [15] | outcome [16] | outcome [17]

CC1(C)Cc2cccc(N)c2O1
inactive: outcome [1] | Potency [2] | Potency [3] | Potency [4] | Potency [5] | Potency [6] | Potency [7] | Potency [8] | outcome [9] | Potency [10] | Potency [11] | Potency [12] | Potency [13] | Potency [14] | outcome [15] | outcome [16] | outcome [17] | Potency [19]

N#CCC(=O)NN
inactive: outcome [1] | Potency [2] | Potency [3] | Potency [4] | Potency [5] | Potency [6] | Potency [7] | Potency [8] | outcome [9] | Potency [10] | Potency [11] | Potency [12] | Potency [13] | Potency [14] | outcome [15] | outcome [16] | outcome [17] | outcome [18] | Potency [19]

C[C@@H](O)C(=O)O
inactive: outcome [1] | Potency [2] | Potency [3] | Potency [4] | Potency [5] | Potency [6] | Potency [7] | Potency [8] | outcome [9] | Potency [10] | Potency [11] | Potency [12] | Potency [13] | Potency [14] | outcome [15] | outcome [16] | outcome [17]

c1ccc(B(c2ccccc2)c2ccccc2)cc1
inactive: outcome [1] | Potency [2] | Potency [3] | Potency [4] | Potency [5] | Potency [6] | Potency [7] | Potency [8] | outcome [9] | Potency [11] | Potency [12] | Potency [13] | Potency [14] | outcome [15] | outcome [16] | outcome [17]

CC1=C(C(=O)O)N2C(=O)[C@@H](NC(=O)[C@H](N)C3=CCC=CC3)[C@H]2SC1
inactive: outcome [1] | Potency [2] | Potency [3] | Potency [4] | Potency [5] | Potency [6] | Potency [7] | Potency [8] | outcome [9] | Potency [10] | Potency [11] | Potency [13] | Potency [14] | outcome [15] | outcome [16] | outcome [17] | PLD induction [18] 0.229% [at 7.66 µM] | Potency [19]

CCn1cc(C(=O)O)c(=O)c2cnc(N3CCCC3)nc21
inactive: activity change, negative = cytotoxic [1] -0.35% [at 6.97 µM] | cytotoxicity [2] 0.605% [at 6.97 µM] | cytotoxicity increase [3] 2.25% [at 6.97 µM] | activity change, negative = cytotoxicity [4] 0.136% [at 6.97 µM] | cytotoxicity increase [5] 4.33% [at 6.97 µM] | cytotoxicity [6] 3.1% [at 6.97 µM] | cytotoxicity increase [7] -0.981% [at 6.97 µM] | cytotoxicity increase [8] 0.169% [at 6.97 µM] | activity change, negative = cytotoxic [9] 2.96% [at 6.97 µM] | activity change, negative = cytotoxicity [10] 7.35% [at 6.97 µM] | activity change, negative = cytotoxicity [11] 10.5% [at 6.97 µM] | activity change [12] 2.01% [at 6.97 µM, hits give high values] | activity change, negative = cytotoxicity [13] -5.5% [at 6.97 µM] | cytotoxicity increase [14] 3.53% [at 6.97 µM] | activity change, negative = cytotoxicity [15] -1.69% [at 8.39 µM] | viability change, negative = cytotoxic [16] 7.44% [at 8.39 µM] | outcome [18] | activity change, negative = inhibition [19] 0.504% [at 8.39 µM]

CC(=O)OC(C)=O
inactive: outcome [1] | Potency [2] | Potency [3] | Potency [4] | Potency [5] | Potency [6] | Potency [7] | Potency [8] | outcome [9] | Potency [10] | Potency [11] | Potency [12] | Potency [13] | Potency [14] | outcome [15] | outcome [16] | Potency [19]
